The text below walks through data of PubChem BioAssay AID2557 (NMMLSC, 2010).

About 650 (0.2%) of roughly 330,000 compounds were called active. Shown is part of a subset that was picked to be rich in actives. Values without a mark were called inactive. No stated cut-off is given here; in the data, active means inhibition above about 50%; inactive means the rest.

Sequence of Integrin alpha-4 (Homo sapiens) (P13612 whole entry, looked up): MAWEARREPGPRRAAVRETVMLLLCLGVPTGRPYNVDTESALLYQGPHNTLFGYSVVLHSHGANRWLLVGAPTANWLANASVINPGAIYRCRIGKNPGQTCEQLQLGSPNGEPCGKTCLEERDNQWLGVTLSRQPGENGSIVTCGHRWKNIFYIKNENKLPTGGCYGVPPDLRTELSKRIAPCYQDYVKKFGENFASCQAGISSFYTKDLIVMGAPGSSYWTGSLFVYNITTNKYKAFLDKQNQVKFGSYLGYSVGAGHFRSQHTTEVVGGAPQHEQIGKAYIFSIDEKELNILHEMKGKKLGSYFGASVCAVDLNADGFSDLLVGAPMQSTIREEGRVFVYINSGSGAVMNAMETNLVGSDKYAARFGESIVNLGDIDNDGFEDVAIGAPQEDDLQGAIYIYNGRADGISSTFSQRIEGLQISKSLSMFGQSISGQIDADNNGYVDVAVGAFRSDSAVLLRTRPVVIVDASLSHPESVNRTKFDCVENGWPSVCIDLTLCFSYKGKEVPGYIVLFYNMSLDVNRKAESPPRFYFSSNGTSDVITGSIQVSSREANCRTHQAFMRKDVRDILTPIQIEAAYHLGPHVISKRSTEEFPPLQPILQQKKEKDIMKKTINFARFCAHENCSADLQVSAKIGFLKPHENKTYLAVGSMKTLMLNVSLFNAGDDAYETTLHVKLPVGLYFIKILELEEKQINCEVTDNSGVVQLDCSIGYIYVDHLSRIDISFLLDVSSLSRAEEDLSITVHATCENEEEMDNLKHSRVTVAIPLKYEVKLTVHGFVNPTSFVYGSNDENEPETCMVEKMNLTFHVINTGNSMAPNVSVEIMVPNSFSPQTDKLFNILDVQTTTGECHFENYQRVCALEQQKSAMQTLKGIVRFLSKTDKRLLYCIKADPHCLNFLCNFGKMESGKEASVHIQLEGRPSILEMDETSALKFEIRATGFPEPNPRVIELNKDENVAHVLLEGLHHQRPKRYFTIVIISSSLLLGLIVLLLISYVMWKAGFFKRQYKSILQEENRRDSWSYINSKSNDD

This experiment has as its target Integrin alpha-4 (Homo sapiens) (UniProt P13612). Kind of experiment: VLA-4 integrin binding inhibitors – MLPCN library, flow cytometry, VLA-4 expressing cells, VLA-4 allosteric modulator project, primary screen (AID 2557). Particulars: ligand binding flow cytometry, active compounds read high, about 7 µM as worked out from the volumes in the protocol.
On to `COc1nc(OC)nc(N(C)CCO)n1`, for which the inhibition was 12.5%.

For `CC(=O)NC12CC3CC(C1)CC(C(=O)N1CCN(S(=O)(=O)c4cccs4)CC1)(C3)C2`, the inhibition was 49.5% (active). The figure for `O=C(COc1ccccc1F)NNC(=O)c1ccc(N2CCCCC2)c([N+](=O)[O-])c1` is 19.2%; for `COC(=O)[C@@H]1C[C@H]2CC[C@H](O)C[C@H]2N1Cc1ccc(N2CCN(C)CC2)cc1` it is -1.75%.

For `CC(=O)N1CCc2cc(S(=O)(=O)Nc3ccccc3N3CCN(C)CC3)ccc21`, the inhibition is 54% (active). The figure for `C=C(C)CNC(=S)/N=c1\scc(C)n1CC` is 5.83%; for `COc1ccccc1CNC(=O)c1ccc(Cl)c(S(=O)(=O)N2CCCC2)c1` it is 4.64%. The figure for `CCn1c(/C=N/NC(=O)c2ccc(OC)cc2)nc2ccccc21` is -11%.

Take `Cc1nn(Cc2ccc(F)cc2)c(C)c1NC(=O)c1cccnc1Cl`: the inhibition is 12.2%. `Cc1cc(C)nc(Nc2n[nH]c(-c3ccccc3N)n2)n1`: the inhibition is 2.65%.

Regarding `Cc1cc(C(=O)OCC(=O)NCc2ccco2)c(C)n1-c1ccccc1`, the inhibition was 64.6% (active). Regarding `O=C(Nn1c(SCc2ccc([N+](=O)[O-])cc2)nc2ccccc2c1=O)c1ccc(F)cc1`, the inhibition is -2.25%. The figure for `O=C(NC(=S)Nc1ccccc1C(=O)O)c1ccc(-c2ccc(Br)cc2)o1` is -8.29%; for `Cc1ccc(CN2CCN(Cc3ccc4ncccc4c3)CC2CCO)cc1` (stereo unspecified) it is 7.01%. The figure for `O=C(c1ccco1)N(Cc1nc2ccccc2c(=O)[nH]1)C1CCCC1` is -4.47%; for `Cc1cc(NC(=O)COC(=O)/C=C/c2ccc(C)o2)no1` it is 4.12%; for `CC1CC(C)CN(S(=O)(=O)c2cccc(C(=O)N3C(=O)c4cccc(N)c4C3=O)c2)C1` (stereo unspecified) it is 3.91%. The figure for `Cc1ccc(OCC(=O)NNC(=S)NCc2ccccc2)cc1` is -4.04%; for `COc1ccccc1CNC(=O)Cn1cc2c(n1)CCCC2` it is -20.9%; for `O=C(CSc1ncnc2sccc12)NC1CCS(=O)(=O)C1` (stereo unspecified) it is 6.26%. For the molecule `Cc1ccc(N(CC(O)CN2CCCC2)S(=O)(=O)c2ccccc2)cc1` (stereo unspecified), the inhibition is 4.52%. For the molecule `COCCOC(=O)C1=C(C)Nc2nc(C)nn2C1c1ccccc1` (stereo unspecified), the inhibition is 76% (active). The figure for `O=C(COC(=O)c1ccccc1O)NCc1ccco1` is -3.83%; for `Cc1ccc(NC(=O)OCc2cncs2)cc1` it is 52.5% (active); for `CC(C)C[C@@H](CO)N1CCN(Cc2ccc(O)cc2)CCC1=O` it is 25.2%. In the case of `N#C/C(=C/c1ccc(Cl)cc1)NC(=O)c1ccccc1`, the inhibition was -2.66%.

As for `O=C(CN1CCSCC1)N/N=C/c1ccc(F)cc1`, the inhibition was -0.98%. Consider `N#CCC(=O)NC1CCC(CC2CCC(NC(=O)CC#N)CC2)CC1` (stereo unspecified), for which the inhibition is -12%.

In the case of `Cc1cc(C(=O)NNS(=O)(=O)c2ccccc2C(F)(F)F)nn1C(C)(C)C`, the inhibition is 2.36%. The figure for `O=C(CN1CCC(NC(=O)Nc2ccccc2)CC1)Nc1cccc([N+](=O)[O-])c1` is 50.6% (active); for `Cc1c(C(=O)c2cccc([N+](=O)[O-])c2)c2ccccn2c1CCC#N` it is -34.5%.

What is called inhibition is the drop in the measured response relative to a control, in per cent.
